High-throughput results deposited in PubChem BioAssay by NMMLSC.
Shown are actives, neighbours in structure and some others; about 1.8% of the full set was active somewhere.
FPR binder – human FPR ligand, with FPRL1 counter-screen | P21462 | FPR-expressing cells, fluorescent ligand binding, flow cytometry | inhibition, % (concentration not given with the values) | 24,000 compounds, 0.74% hits | AID 440;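 note: 0% = buffer wells and 100% = receptor blocker peptide wells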
VLA-4 allo ag – allosterically activates the human VLA-4 integrin; P13612; Jurkat cells, LDV-FITC binding, flow cytometry; activation, % at 10 µM (by protocol); 24,000 tested, under 10 active; AID 528;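 active = fluorescent ligand binding to cells raised by more than 40% of the manganese-induced maximum; inconclusive = compound's own fluorescence above 85% of the ligand control signal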;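 note: 0% = ligand binding without compound and 100% = manganese-stimulated maximal binding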
Target sequence (P13612 whole entry, looked up): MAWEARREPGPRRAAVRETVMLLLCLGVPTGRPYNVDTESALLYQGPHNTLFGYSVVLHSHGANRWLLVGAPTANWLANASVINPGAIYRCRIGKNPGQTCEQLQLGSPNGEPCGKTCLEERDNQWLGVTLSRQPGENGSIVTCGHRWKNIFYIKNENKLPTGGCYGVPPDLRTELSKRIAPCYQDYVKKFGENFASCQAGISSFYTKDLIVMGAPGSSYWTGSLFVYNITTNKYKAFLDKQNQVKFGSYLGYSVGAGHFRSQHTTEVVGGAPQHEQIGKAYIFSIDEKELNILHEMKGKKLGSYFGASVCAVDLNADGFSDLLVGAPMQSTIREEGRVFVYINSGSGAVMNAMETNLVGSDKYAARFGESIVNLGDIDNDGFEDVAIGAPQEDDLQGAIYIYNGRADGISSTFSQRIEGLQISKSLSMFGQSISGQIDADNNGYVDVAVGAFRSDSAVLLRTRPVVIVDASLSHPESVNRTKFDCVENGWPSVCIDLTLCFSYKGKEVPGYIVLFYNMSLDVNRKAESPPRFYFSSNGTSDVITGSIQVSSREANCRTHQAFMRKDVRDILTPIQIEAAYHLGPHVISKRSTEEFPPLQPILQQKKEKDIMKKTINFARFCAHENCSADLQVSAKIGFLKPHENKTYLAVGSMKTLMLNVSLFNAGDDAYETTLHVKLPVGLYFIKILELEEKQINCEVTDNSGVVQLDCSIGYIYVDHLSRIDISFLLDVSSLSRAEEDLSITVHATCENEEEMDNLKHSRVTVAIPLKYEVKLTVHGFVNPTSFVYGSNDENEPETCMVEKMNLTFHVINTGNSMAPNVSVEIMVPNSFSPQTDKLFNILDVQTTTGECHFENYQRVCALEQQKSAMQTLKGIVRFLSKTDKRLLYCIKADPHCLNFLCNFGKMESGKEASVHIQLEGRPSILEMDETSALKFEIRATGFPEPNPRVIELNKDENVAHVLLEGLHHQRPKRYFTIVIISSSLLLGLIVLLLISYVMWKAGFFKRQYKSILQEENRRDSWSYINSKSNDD
VLA-4 antagonist – blocks LDV-FITC ligand binding to Mn2+-activated human VLA-4 integrin; inhibition, % at 10 µM (by protocol); AID 529; 24,000 compounds, 0.2% hits; Jurkat cells, LDV-FITC binding with Mn2+, flow cytometry; 100% = Mn2+-driven binding gain fully reversed;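 active = inhibition above 50%; inconclusive = compound itself fluorescent, judged against control cell fluorescence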;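 note: 0% = Mn2+ stimulated cells lacking compound and 100% = ligand binding without Mn2+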
Jurkat autofluor – autofluorescence counter-screen for VLA-4 integrin assays | Jurkat cells, compound autofluorescence, flow cytometry; stronger effect = higher value; 1 = vehicle-only cell background | fluorescence ratio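 (tested at 10 µM compound in the well)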 | 24,000 compounds, 0.61% hits;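 active = fluorescence ratio above 2.44, which is 1 plus 3 SD of all ratios; inconclusive = signal too bright to measure linearly, ratio around 10 or more; inactive = fluorescence ratio below 2.44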;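 note: green fluorescence of cells measured with 488 nm excitation and 530 nm emission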
FPRL1 binder – ligands of human FPRL1, also counter-screen for FPR ligands. inhibition, % (test concentration not listed). 24,000 compounds, 0.3% hits. FPRL1-expressing cells, fluorescent ligand binding inhibition, flow cytometry;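 note: 0% = buffer alone and 100% = receptor blocker peptide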
Active calls of the source: *; ? = inconclusive; . = no result given. Cut-off read from the data, not from the text of the source, unless noted: active = inhibition above about 30%; inconclusive = no clear call, values can overlap the other calls; inactive = below that.

SMILES	FPR binder	VLA-4 allo ag	VLA-4 antagonist	Jurkat autofluor	FPRL1 binder
COc1ccc(NC(=O)CSc2nc3c(c(=O)[nH]2)CCC3)cc1OC	7.6	-6.0	-15.0	1	-5.0
Cc1ccc(C)c(/C(O)=C2\C(=O)C(=O)N(CCCn3ccnc3)C2c2ccncc2)c1 (stereo not given)	37.2*	.	.	.	24.7
CC(=O)C1=C(O)C(=O)N(Cc2ccco2)C1c1ccc(F)cc1 (stereo not given)	-0.9	5.0	-16.5	1.1	6.7
CCc1cccc(NC2c3ccccc3C(=O)N2c2cccnc2)c1 (stereo not given)	-1.3	2.0	22.0	0.93	5.1
O=C(Nc1ccc(-c2noc(CCc3ccccc3)n2)cc1)c1cccnc1	12.6	-8.0	-1.0	1.16	-3.1
COc1ccc(-c2cc(C(F)(F)F)nc(N3CCN(C)CC3)n2)cc1OC	-10.6	.	.	.	0.0
COc1cc(-n2nc(C)c3c2OC(N)=C(C#N)C3c2ccccc2)c(Cl)c(Br)c1O (stereo not given)	36.2*	?	?	2.95*	-1.8
COc1ccccc1-c1nnc(NC(=O)c2ccc(S(=O)(=O)N(C)C)cc2)o1	-1.5	?	?	5.14*	5.7
COCCn1c(=S)[nH]c2cc(C(=O)N3CCN(c4ccc(F)cc4)CC3)ccc2c1=O	-2.0	-2.0	2.0	1.08	-1.3
CCOC(=O)C1CCN(CC(O)COc2ccc(C(C)=O)cc2)CC1 (stereo not given)	34.6*	2.0	-23.0	0.99	26.9
CCOC(=O)N1CCN(C(=O)CS(=O)(=O)c2cn(Cc3cccc(F)c3)c3ccccc23)CC1	11.3	?	?	1.15	0.4
COc1cc(C2/C(=C(\O)c3ccc4c(c3)CC(C)O4)C(=O)C(=O)N2CCCn2ccnc2)ccc1O (stereo not given)	43.8*	.	.	.	32.8*
C=C(C)C1Cc2c(C)nn(-c3nc(C)cc(C)n3)c2C1 (stereo not given)	-5.9	-20.0	54.0*	1	-3.5
O=C(NCc1ccco1)c1cc2sccc2n1Cc1ccccc1	-5.3	-2.5	3.5	1.08	5.8
CC(=O)OC(Cn1ccnc1)c1ccccc1 (stereo not given)	2.3	2.0	2.0	1.02	-2.3
CC1(C)COCN1S(=O)(=O)c1ccc(C(=O)Nc2nnc(-c3ccc(Cl)s3)o2)cc1	6.2	-3.7	39.0	1.16	-5.9
COc1cccc2cc(C(=O)C3=C(O)C(=O)N(CCCN4CCOCC4)C3c3ccncc3)oc12 (stereo not given)	-1.3	8.0	-16.5	0.93	5.8
CC(C)c1ccc(S(=O)(=O)N2CCN(CC(=O)Nc3ccc4c(c3)OCO4)CC2)cc1	3.5	1.0	15.0	0.95	-5.7
CCCCS(=O)(=O)NC1=NCN(Cc2ccco2)CN1	0.4	2.5	3.0	0.98	-3.3
OCc1nc2ccccc2n1CC(O)Cn1ccc2ccccc21 (stereo not given)	37.4*	-3.0	-2.5	1.05	51.2*
Cc1cc(C)n2nc(SCc3cc(=O)n4c(C)cccc4n3)nc2n1	3.5	2.0	15.0	1	5.9
CCOc1ccc(-n2c(=S)sc3c(=O)[nH]c(SCC(=O)NCc4ccco4)nc32)cc1	1.1	7.0	-17.0	1.06	-3.9
CCn1c(N)c(C(=O)NCC2CCCO2)sc1=S (stereo not given)	5.2	3.0	-7.0	1.05	-0.4
CN(C)c1nc(N(C)C)nc(N(C)C)n1	51.6*	8.0	-14.0	1.04	0.2
Cc1cccn2c(=O)c3cc(C(=O)N4c5ccccc5CC4C)n(C)c3nc12 (stereo not given)	1.4	?	?	2.7*	-4.4
SMILES	FPR binder	VLA-4 allo ag	VLA-4 antagonist	Jurkat autofluor	FPRL1 binder
COc1cccc2c1C(=O)c1c(O)c3c(c(O)c1C2=O)C[C@@](O)(C(=O)CO)C[C@@H]3O[C@H]1C[C@H](N)[C@H](O)[C@H](C)O1	-17.2	?	?	6.26*	17.5
COC(=O)c1cccc(S(=O)(=O)N2CCN(c3nc4ccccc4s3)CC2)c1	-4.5	2.0	-10.5	1.03	0.2
COc1ccc(-c2nnc(NC(=O)c3ccc(S(=O)(=O)N4COCC4(C)C)cc3)o2)cc1	-5.6	?	?	6.27*	-2.1
Cc1noc(C)c1S(=O)(=O)Nc1ccc(C(=O)NC2CCCCC2)cc1	-4.3	?	?	3.02*	-25.6
O=C1CCCC(O)=C1C(C#Cc1ccccc1)C1=C(O)CCCC1=O	46.8*	-1.0	3.0	1.18	4.1
COc1ccc(Cl)cc1-n1c(=S)sc2c(=O)[nH]c(SCC(=O)NCC3CCCO3)nc21 (stereo not given)	44.2*	-3.0	-10.0	1.1	-2.8
Cc1ccc(C2C3=C(CC(C)(C)CC3=O)Nc3[nH]c(=S)[nH]c(=O)c32)cc1 (stereo not given)	35.2*	7.0	-8.0	0.94	-3.0
CN(C)c1nc(N)nc(N(c2ccccc2)c2ccccc2)n1	-6.9	2.0	1.0	1.06	10.1
CC(C)Oc1ccc(C(CC(=O)O)NC(=O)C2CCCCC2)cc1 (stereo not given)	2.7	-11.5	96.5*	1.04	-0.7
